The term AC50 denotes the concentration at which the activity in the assay is half-maximal.

Active and inactive are the calls of the source. How the source made its calls: active means hit-call score of the fitted dose curve at least 0.9, where 1 is the maximum; inactive means score below 0.9.

Results on four compounds are retold here after PubChem BioAssay (EPA / NIEHS).

Conditions in all cases: mRNA level, 48 h; actives raise or lower the signal
Read-out in test [1]: Early growth response protein 1 (EGR1) transcription factor, EGR1 (gene 1958)
Put plainly: LTEA_HepaRG_EGR1: Life Technologies and Expression Analysis (LTEA) Assay for Early growth response protein 1 (EGR1) transcription factor using HepaRG (AID 2283490). The method in brief: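 Differentiated human HepaRG cells in serum-free induction medium were exposed in duplicate for 48 h to eight concentrations (top 100 uM, half-log steps) in 0.5% DMSO. EGR1 mRNA was quantified by qRT-PCR, normalized to ACTB, GAPDH and POLR2A, and fitted bidirectionally versus DMSO.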

Read-out in test [2]: Ezrin (EZR), EZR (gene 7430)
Put plainly: LTEA_HepaRG_EZR: Life Technologies and Expression Analysis (LTEA) Assay for Ezrin (EZR) using HepaRG (AID 2283491). A digest of the protocol: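 Read-out is EZR transcript level by qRT-PCR, normalized to three housekeeping genes and fitted bidirectionally against the DMSO control. Human HepaRG cells received test chemicals for 48 h at eight half-log concentrations up to 100 uM in 0.5% DMSO.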

Read-out in test [3]: Cytochrome P450 3A7 (Homo sapiens) (UniProt P24462)
Put plainly: LTEA_HepaRG_CYP3A7: Life Technologies and Expression Analysis (LTEA) Assay for CYP3A7 using HepaRG (AID 2283492). The method in brief:
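Human HepaRG liver cells, 48 h post-plating, switched to serum-free induction medium and exposed in duplicate for 48 h. Dosing: 100 uM top, half-log dilutions, 8 points, 0.5% DMSO vehicle. Read-out: CYP3A7 mRNA, gain or loss fitted against DMSO baseline.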

Read-out in the next test: CYP3A5 (gene 1577)
Put plainly: LTEA_HepaRG_CYP3A5: Life Technologies and Expression Analysis (LTEA) Assay for CYP3A5 using HepaRG (AID 2283493). A digest of the protocol:
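HepaRG plated 48 h, switched to serum-free induction medium, chemicals added 48 h (max 100 uM, half-log, 0.5% DMSO). RNA isolated; CYP3A5 by TaqMan qRT-PCR. Gain/loss vs DMSO.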

Read-out in test [4]: Fatty Acid-Binding Protein 1 (FABP1), FABP1 (gene 2168)
Put plainly: LTEA_HepaRG_FABP1: Life Technologies and Expression Analysis (LTEA) Assay for Fatty Acid-Binding Protein 1 (FABP1) using HepaRG (AID 2283494). A digest of the protocol: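 Differentiated human HepaRG cells were exposed in duplicate for 48 h in serum-free induction medium to 8-point half-log concentration series topping at 100 uM in 0.5% DMSO. FABP1 mRNA measured by TaqMan qRT-PCR, normalized to ACTB/GAPDH/POLR2A; bidirectional fit versus DMSO.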

Read-out in test [5]: Cytochrome P450 4A22 (Homo sapiens) (UniProt Q5TCH4)
Put plainly: LTEA_HepaRG_CYP4A22: Life Technologies and Expression Analysis (LTEA) Assay for Cytochrome P450 4A22 (CYP4A22) using HepaRG (AID 2283495). The method in brief: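 Readout is CYP4A22 transcript induction or loss, quantified by qRT-PCR and normalized to ACTB, GAPDH and POLR2A. Human HepaRG cells receive test chemicals for 48 h at eight half-log concentrations from 100 uM in 0.5% DMSO.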

Read-out in test [6]: Cytochrome P450 7A1 (Homo sapiens) (UniProt P22680)
Put plainly: LTEA_HepaRG_CYP7A1: Life Technologies and Expression Analysis (LTEA) Assay for Cytochrome P450 7A1 (CYP7A1) using HepaRG (AID 2283496). The method in brief: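 HepaRG cells plated 48 h, then switched to serum-free induction medium and exposed in duplicate for 48 h to 8-point half-log series from 100 uM in 0.5% DMSO. CYP7A1 mRNA by qRT-PCR (TaqMan), normalized to ACTB/GAPDH/POLR2A; bidirectional fit versus DMSO.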

Read-out in test [7]: Glutathione S-Transferase (GSTA2), GSTA2 (gene 2939)
Put plainly: LTEA_HepaRG_GSTA2: Life Technologies and Expression Analysis (LTEA) Assay for Glutathione S-Transferase (GSTA2) using HepaRG (AID 2283497). A digest of the protocol:
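Human HepaRG cells, plated 48 h, then exposed in serum-free induction medium for 48 h to eight half-log concentrations up to 100 uM in 0.5% DMSO, duplicate. GSTA2 mRNA by qRT-PCR, normalized to ACTB/GAPDH/POLR2A; bidirectional fit versus DMSO.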

Read-out in test [8]: Glutamate-cysteine ligase catalytic (GCLC), GCLC (gene 2729)
Put plainly: LTEA_HepaRG_GCLC: Life Technologies and Expression Analysis (LTEA) Assay for Glutamate-cysteine ligase catalytic (GCLC) using HepaRG (AID 2283498). The method in brief: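 Differentiated human HepaRG cells, plated 48 h then switched to serum-free induction medium, were exposed in duplicate for 48 h to 8 half-log concentrations topping at 100 uM in 0.5% DMSO. GCLC mRNA was quantified by qRT-PCR against ACTB, GAPDH and POLR2A.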

Read-out in test [9]: growth arrest and DNA damage 45 (GADD45G), GADD45G (gene 10912)
Put plainly: LTEA_HepaRG_GADD45G: Life Technologies and Expression Analysis (LTEA) Assay for growth arrest and DNA damage 45 (GADD45G) using HepaRG (AID 2283499). A digest of the protocol: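 Gain or loss of GADD45G mRNA, quantified by TaqMan qRT-PCR against three housekeeping genes, is fitted in both directions relative to 0.5% DMSO. Human HepaRG cultures receive test chemical for 48 h at up to 100 uM.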

Read-out in test [10]: Glutamate-cysteine ligase regulatory (GCLM), GCLM (gene 2730)
Put plainly: LTEA_HepaRG_GCLM: Life Technologies and Expression Analysis (LTEA) Assay for Glutamate-cysteine ligase regulatory (GCLM) using HepaRG (AID 2283500). The method in brief:
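Cells were plated, cultured 48 h, switched to serum-free induction medium, then dosed in duplicate for 48 h at eight half-log concentrations up to 100 uM. RNA was then profiled by qRT-PCR; gain or loss versus DMSO was fitted.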

Read-out in test [11]: Glutathione S-transferase M3 (GSTM3), GSTM3 (gene 2947)
Put plainly: LTEA_HepaRG_GSTM3: Life Technologies and Expression Analysis (LTEA) Assay for Glutathione S-transferase M3 (GSTM3) using HepaRG (AID 2283501). A digest of the protocol: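 HepaRG, plated 48 h, then serum-free induction medium; test chemical 48 h, duplicate; 100 uM top, half-log x8, 0.5% DMSO. Read-out: GSTM3 mRNA (TaqMan qRT-PCR, Fluidigm array). Bidirectional fit vs DMSO.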

Read-out in test [12]: Hypoxia-inducible factor 1-alpha (Homo sapiens) (UniProt Q16665)
Put plainly: LTEA_HepaRG_HIF1A: Life Technologies and Expression Analysis (LTEA) Assay for Hypoxia-inducible factor 1 (HIF1A) Trancription factor using HepaRG (AID 2283503). A digest of the protocol: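 Differentiated HepaRG cells in serum-free induction medium exposed 48 h, in duplicate, to 8-point half-log series from 100 uM in 0.5% DMSO. HIF1A mRNA measured by TaqMan qRT-PCR, normalized to ACTB/GAPDH/POLR2A, fitted bidirectionally versus DMSO.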

Read-out in test [13]: 3-Hydroxy-3-Methylglutaryl-CoA Synthase 2 (HMGCS2), HMGCS2 (gene 3158)
Put plainly: LTEA_HepaRG_HMGCS2: Life Technologies and Expression Analysis (LTEA) Assay for 3-Hydroxy-3-Methylglutaryl-CoA Synthase 2 (HMGCS2) using HepaRG (AID 2283504). A digest of the protocol: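 HepaRG, plated 48 h then switched to serum-free induction media; cmpd 8-pt, max 100 uM, 1/2-log, 0.5% DMSO, n=2, 48 h. HMGCS2 mRNA by Fluidigm TaqMan qRT-PCR, ACTB/GAPDH/POLR2A norm; bidirectional fit vs DMSO.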

Read-out in the next test: HGF (gene 3082)
Put plainly: LTEA_HepaRG_HGF: Life Technologies and Expression Analysis (LTEA) Assay for Hepatocyte Growth Facto (HGF) using HepaRG (AID 2283505). A digest of the protocol:
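Read-out is HGF transcript level by qRT-PCR, normalized to three housekeeping genes, fitted bidirectionally against 0.5% DMSO vehicle. Human HepaRG cells received test chemicals for 48 h at up to 100 uM.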

Read-out in test [14]: Insulin Like Growth Factor 1 (IGF1), IGF1 (gene 3479)
Put plainly: LTEA_HepaRG_IGF1: Life Technologies and Expression Analysis (LTEA) Assay for Insulin Like Growth Factor 1 (IGF1) using HepaRG (AID 2283506). The method in brief:
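HepaRG, plated 48 h, then switched to serum-free induction media; test chemical 8-pt half-log from 100 uM (0.5% DMSO), duplicate, 48 h. Lysis in RLT, TaqMan qRT-PCR, norm. ACTB/GAPDH/POLR2A. Bidirectional fit vs DMSO.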

Read-out in test [15]: Intercellular Adhesion Molecule 1 (ICAM1), ICAM1 (gene 3383)
Put plainly: LTEA_HepaRG_ICAM1: Life Technologies and Expression Analysis (LTEA) Assay for Intercellular Adhesion Molecule 1 (ICAM1) using HepaRG (AID 2283507). The method in brief: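 Readout is qRT-PCR mRNA level, normalized to three housekeeping genes and fitted bidirectionally against 0.5% DMSO vehicle. Human HepaRG cultures received compound for 48 h, top concentration 100 uM with half-log dilutions.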

Read-out in test [16]: Insulin-like growth factor-binding protein 1 (IGFBP1), IGFBP1 (gene 3484)
Put plainly: LTEA_HepaRG_IGFBP1: Life Technologies and Expression Analysis (LTEA) Assay for Insulin-like growth factor-binding protein 1 (IGFBP1) using HepaRG (AID 2283508). A digest of the protocol: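 Thawed HepaRG cells are plated for 48 h, switched to serum-free induction medium, then dosed in duplicate for another 48 h (100 uM top, half-log steps). Lysates in RLT go to qRT-PCR, and gain or loss of signal is fitted relative to vehicle.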

Read-out in test [17]: Interleukin 6 (IL6), IL6 (gene 3569)
Put plainly: LTEA_HepaRG_IL6: Life Technologies and Expression Analysis (LTEA) Assay for Interleukin 6 (IL6) using HepaRG (AID 2283509). The method in brief:
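Differentiated human HepaRG cells, plated 48 h then switched to serum-free induction medium, were exposed in duplicate for 48 h to eight half-log concentrations up to 100 uM in 0.5% DMSO. IL6 mRNA measured by qRT-PCR, normalized to ACTB/GAPDH/POLR2A.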

Read-out in test [18]: Heat shock 70 kDa protein 1 (HSPA1A), gene 3303
Put plainly: LTEA_HepaRG_HSPA1A: Life Technologies and Expression Analysis (LTEA) Assay for Heat shock 70 kDa protein 1 (HSPA1A) using HepaRG (AID 2283502). The method in brief: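 Readout is HSPA1A transcript level by microfluidic qRT-PCR, normalized to three housekeeping genes and analysed for gain or loss of signal relative to 0.5% DMSO. Human HepaRG cultures received test chemicals for 48 h at up to 100 uM.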

Sequence of Cytochrome P450 3A7 (Homo sapiens) (P24462 whole entry, looked up): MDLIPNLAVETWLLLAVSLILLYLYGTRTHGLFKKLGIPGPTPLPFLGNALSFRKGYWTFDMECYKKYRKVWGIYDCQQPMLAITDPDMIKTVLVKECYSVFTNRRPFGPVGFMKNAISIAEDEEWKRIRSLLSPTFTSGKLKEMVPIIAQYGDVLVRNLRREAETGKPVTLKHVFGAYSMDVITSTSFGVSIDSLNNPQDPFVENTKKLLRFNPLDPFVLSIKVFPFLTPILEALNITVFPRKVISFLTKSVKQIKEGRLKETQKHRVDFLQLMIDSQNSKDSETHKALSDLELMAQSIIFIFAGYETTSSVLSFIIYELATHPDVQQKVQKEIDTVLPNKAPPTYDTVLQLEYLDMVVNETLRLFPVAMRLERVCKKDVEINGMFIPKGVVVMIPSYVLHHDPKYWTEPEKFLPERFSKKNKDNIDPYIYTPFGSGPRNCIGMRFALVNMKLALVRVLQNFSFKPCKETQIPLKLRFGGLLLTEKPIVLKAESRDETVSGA
Sequence of Hypoxia-inducible factor 1-alpha (Homo sapiens) (Q16665 whole entry, looked up): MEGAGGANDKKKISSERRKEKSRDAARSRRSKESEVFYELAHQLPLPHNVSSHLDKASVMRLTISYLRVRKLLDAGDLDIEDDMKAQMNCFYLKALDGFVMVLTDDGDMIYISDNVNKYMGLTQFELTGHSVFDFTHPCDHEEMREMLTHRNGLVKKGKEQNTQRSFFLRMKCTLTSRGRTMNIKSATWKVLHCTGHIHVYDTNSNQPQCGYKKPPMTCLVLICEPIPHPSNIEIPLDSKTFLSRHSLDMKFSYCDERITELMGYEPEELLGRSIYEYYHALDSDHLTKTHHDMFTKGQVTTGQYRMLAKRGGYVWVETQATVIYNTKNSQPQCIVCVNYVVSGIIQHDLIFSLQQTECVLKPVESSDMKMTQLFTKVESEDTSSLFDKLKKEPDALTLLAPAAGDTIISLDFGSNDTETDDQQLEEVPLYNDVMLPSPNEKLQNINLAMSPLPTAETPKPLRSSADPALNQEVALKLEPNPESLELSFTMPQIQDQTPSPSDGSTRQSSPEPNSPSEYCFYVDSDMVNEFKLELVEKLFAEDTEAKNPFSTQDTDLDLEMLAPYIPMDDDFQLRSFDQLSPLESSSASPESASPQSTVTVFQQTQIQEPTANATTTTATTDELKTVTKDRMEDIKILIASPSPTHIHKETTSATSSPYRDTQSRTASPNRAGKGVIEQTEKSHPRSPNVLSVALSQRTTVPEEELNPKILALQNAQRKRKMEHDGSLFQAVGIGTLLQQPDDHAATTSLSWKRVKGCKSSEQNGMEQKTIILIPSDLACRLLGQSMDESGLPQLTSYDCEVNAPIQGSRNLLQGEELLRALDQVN

Consider `CC(C)Oc1cccc(NC(=O)c2ccccc2C(F)(F)F)c1`, for which the call (in test [1]; in test [2]; in [3]; in the test with CYP3A5 (gene 1577); in [4]; in [5]) was inactive. The result in test [6], in [8], in test [9], in test [10], in [11] and in test [12] was inactive. The compound was classed as inactive (in [13]; with HGF (gene 3082); in test [15]; in test [16]; in test [17]). Further, the figures for the AC50 in test [7] and in test [14] were 50 µM (active) and 80.9 µM (active), respectively.
`COC(=O)NS(=O)(=O)c1ccc(N)cc1`: the result (in test [1]; in test [2]; in test [3]; in the test with CYP3A5 (gene 1577); in test [4]; in [5]) was inactive. In addition, the outcome in test [6], in test [7], in test [8], in [9], in test [10] and in test [11] was inactive. For the same compound, the outcome (in test [12]; in test [13]; with HGF (gene 3082); in test [14]; in test [15]; in test [16]) was inactive. The outcome in test [17] was inactive.
As to `CCCC(=NOCC)C1=C(O)CC(CC(C)SCC)CC1=O` (stereo unspecified), the call (in test [1]; in [2]; in test [3]; with CYP3A5 (gene 1577); in test [4]; in [5]) was inactive. For the same compound, the compound was classed as inactive in test [6], in test [7], in [8], in [9], in test [10] and in [11]. In addition, the call (in test [12]; in test [13]; in the test with HGF (gene 3082); in test [14]; in test [15]; in test [16]) was inactive. Moreover, the outcome in test [17] was inactive.
In the case of `CCCN(CC)CC1COC2(CCC(C(C)(C)C)CC2)O1` (stereo unspecified), the call (in test [1]; in [2]; in test [3]; in the test with CYP3A5 (gene 1577); in test [4]; in [5]) was inactive. For the same compound, the compound was classed as inactive in test [6], in test [7], in [8], in test [10], in [11] and in test [18]. Also, the call (in [12]; in [13]; with HGF (gene 3082); in test [14]; in test [15]; in [16]) was inactive. Besides, the compound was called inactive in test [17].
